For assay [1], the target named is Cytochrome P450 2D6 (Homo sapiens) (UniProt P10635). The assay is described as follows: qHTS Assay for Inhibitors and Substrates of Cytochrome P450 2D6 (AID 891). Further: nearly all actives have a fitted effect of over 60% in size. Further: potency means the concentration at half of the fitted maximal effect.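 On activity change, negative = inhibition: luciferin methyl ether substrate demethylated by CYP2D6 with NADPH regeneration.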 In outline:
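Luminescent read-out of luciferin formed by 5 nM human CYP2D6 demethylating 30 uM Luciferin-ME EGE (Km level) over 60 min at room temperature after NADPH regeneration addition. Data normalized to full inhibition by 1.43 uM quinidine.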

The target in assay [2] is Cytochrome P450 3A4 (Homo sapiens) (UniProt P08684). The assay is described as follows: qHTS Assay for Activators of Cytochrome P450 3A4 (AID 885). Further: nearly all actives have a fitted effect of over 65% in size. Further: potency means the concentration at half of the fitted maximal effect. In outline:
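Luminescent readout of luciferin formed from 25 uM Luciferin-PPXE (KM level) by 20 nM CYP3A4 in 200 mM KPO4, with 60 min NADPH-driven reaction at room temperature after 10 min compound exposure. Ketoconazole (57 uM) defined 100% inhibition.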
On the technique in general: In qHTS, concentration-response curves come from the screen itself.

Assay [3] can be described thus: Confirmation and Secondary Assay for Modulators of Hemoglobin Beta Chain Splicing at IVS2 654 locus (AID 910).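 Further: HeLa cells stably carrying EGFP split by mutant beta-globin IVS2-654 intron.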 In outline:
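HeLa cells stably expressing EGFP interrupted by β-globin IVS2-654 intron, seeded overnight in Opti-MEM/2% FCS, then treated 2 days at 37 °C. Restored splicing read as total peak GFP intensity per well by laser scanning cytometry (488 nm excitation, 500–520 nm emission); 500 nM antisense PNA as control.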

A short description of assay [4]: Confirmation and Secondary Assay for Modulators of Hemoglobin Beta Chain Splicing at IVS2 705 locus (AID 930).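 Further: HeLa cells stably expressing the EGFP-705 splicing reporter; GFP fluorescence per well restored by corrected splicing of the IVS2-705 intron in EGFP; series mostly up to about 46 µM.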 In outline: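 Stable HeLa line with EGFP disrupted by mutant beta-globin intron 2 (705). Overnight attachment, then 2 days of compound at 37C, 5% CO2. Signal: peak GFP intensity summed over objects 5-250 µm.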
Assay [5] has as its target Cytochrome P450 2C19 (Homo sapiens) (UniProt P33261). Briefly: qHTS Assay for Inhibitors and Substrates of Cytochrome P450 2C19 (AID 899). Further: nearly all actives have a fitted effect of over 60% in size. Further: potency means the concentration at half of the fitted maximal effect. In outline: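 5 nM human CYP2C19 with 10uM Luciferin-H EGE (at KM) in 50mM KPO4, compound preincubated 10 min at 37C, then NADPH regeneration for 60 min at 37C. Luciferin read by luminescence after detection reagent; normalized to 57uM ketoconazole as full inhibition.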

Assay [6] deals with Alpha-galactosidase (Coffea arabica) (UniProt Q42656). Briefly: Counterscreen for Glucocerebrosidase Inhibitors: qHTS Assay for Coffee Bean alpha-Galactosidase at pH 4.5 (AID 957). Further: series mostly up to about 77 µM. In outline: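 Fluorogenic qHTS at pH 4.5 (citrate buffer with Tween-20): 2 nM enzyme, 80 uM 4-MU-alpha-galactoside substrate, compound titrated 0.7 nM to 77 uM, 20 min room temperature. Glycine/NaOH stop; 4-MU read Ex 365/Em 440; Hill-equation AC50 against no-enzyme and enzyme controls.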
A general note: Counterscreens check selectivity or assay interference.

For assay [7] the target is unchanged. The assay is described as follows: Counterscreen for Glucocerebrosidase Inhibitors: qHTS Assay for Coffee Bean alpha-Galactosidase at pH 5.9 (AID 998). In outline: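 Enzyme 2 nM + cpd (0.7 nM–77 uM titration) + 4-MU-alpha-Gal 80 uM, pH 5.9 citrate/Tween-20, RT 20 min, NaOH/glycine stop pH 10, fluor 365/440. Normalized to no-enzyme and full-activity controls; Hill-fit AC50.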

The nature of assay [8]: qHTS Assay for Identification of Small Molecule Antagonists for NFkB Signaling Pathway (AID 895; active means well fitted inhibition curve with a large enough effect in the signal ratio, with a control signal flat, not every such curve was filed as active; the % refers to the signal ratio; further: potency means the concentration at half of the fitted maximal effect). In outline: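 ME-180 NFkB-bla cells (beta-lactamase under NFkB response element), plated overnight, treated with compound then 10 pM TNF alpha (about EC50) for 5 hrs at 37 C. LiveBLAzer FRET read at 460/530 nm emission, 405 nm excitation.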
The target of assay [9] is Muscarinic acetylcholine receptor M1 (Rattus norvegicus) (UniProt P08482). The assay is described as follows: qHTS Assay for Antagonists of Acetylcholine Muscarinic M1 Receptor: Kinetic Measurement of Intracellular Calcium Response (AID 943). Further: potency means the concentration at half of the fitted maximal effect; nearly all actives have a fitted effect of over 75% in size. In outline:
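Antagonism measured as reduction of carbachol-evoked (EC80, 100 nM final) calcium flux in rat M1-CHO cells after 10 min compound exposure. Fluo-4 signal read kinetically; ratio of maximal to basal fluorescence.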

Assay [10] is described as follows: qHTS Assay for Identification of Small Molecule Antagonists for Thrombopoietin (TPO) Signaling Pathway (AID 918). Further: potency means the concentration at half of the fitted maximal effect; nearly all actives have a fitted effect of over 60% in size. The following applies: TPO-dependent cell signaling reporter, antagonist mode. In outline: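 Inhibition read as reduced luciferase luminescence after 24 h at 37 C in IL-3-deprived Ba/F3 cells carrying human TPO receptor and GPIIb-promoter reporter, stimulated with 26 pM TPO (final, its EC50) alongside compound.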

Unmarked numbers belong to inactive results. Results filed as inconclusive are left out. A call without a number means that no potency is given here. The source made the active and inactive calls. Unless noted, the call rests on the fitted dose curve; in most records, active means well fitted curve in the direction sought with a large enough effect; inconclusive means small, poorly fitted or top-dose-only effect, or another doubt; inactive means no such curve, though single readings can be large; an effect the other way counts as inactive or inconclusive.

This is an account of results in PubChem BioAssay (NCATS).

Alpha-galactosidase (Coffea arabica), sequence (Q42656 whole entry, looked up): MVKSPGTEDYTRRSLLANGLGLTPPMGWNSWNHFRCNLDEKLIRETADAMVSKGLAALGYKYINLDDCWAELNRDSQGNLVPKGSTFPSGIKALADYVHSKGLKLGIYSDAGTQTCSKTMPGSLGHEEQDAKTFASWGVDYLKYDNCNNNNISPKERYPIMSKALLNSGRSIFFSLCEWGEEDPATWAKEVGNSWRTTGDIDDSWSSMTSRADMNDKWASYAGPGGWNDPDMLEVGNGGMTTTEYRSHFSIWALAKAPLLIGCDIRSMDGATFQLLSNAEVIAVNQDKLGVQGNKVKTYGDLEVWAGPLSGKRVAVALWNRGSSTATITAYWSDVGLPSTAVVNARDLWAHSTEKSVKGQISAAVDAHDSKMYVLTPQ
Cytochrome P450 3A4 (Homo sapiens), sequence (P08684 whole entry, looked up): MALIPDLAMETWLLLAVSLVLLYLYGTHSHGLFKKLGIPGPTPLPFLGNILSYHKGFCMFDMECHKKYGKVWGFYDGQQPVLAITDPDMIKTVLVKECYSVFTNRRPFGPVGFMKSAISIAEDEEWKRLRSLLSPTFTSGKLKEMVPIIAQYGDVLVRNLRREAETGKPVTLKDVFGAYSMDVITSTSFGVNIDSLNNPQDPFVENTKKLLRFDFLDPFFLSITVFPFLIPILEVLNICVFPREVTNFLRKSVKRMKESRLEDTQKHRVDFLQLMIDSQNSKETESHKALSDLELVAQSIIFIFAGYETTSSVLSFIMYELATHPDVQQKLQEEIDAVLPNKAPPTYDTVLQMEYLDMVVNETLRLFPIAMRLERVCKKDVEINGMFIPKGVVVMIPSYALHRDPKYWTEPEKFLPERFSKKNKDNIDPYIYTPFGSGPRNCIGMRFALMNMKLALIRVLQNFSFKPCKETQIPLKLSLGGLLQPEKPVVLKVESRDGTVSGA
Cytochrome P450 2C19 (Homo sapiens), sequence (P33261 whole entry, looked up): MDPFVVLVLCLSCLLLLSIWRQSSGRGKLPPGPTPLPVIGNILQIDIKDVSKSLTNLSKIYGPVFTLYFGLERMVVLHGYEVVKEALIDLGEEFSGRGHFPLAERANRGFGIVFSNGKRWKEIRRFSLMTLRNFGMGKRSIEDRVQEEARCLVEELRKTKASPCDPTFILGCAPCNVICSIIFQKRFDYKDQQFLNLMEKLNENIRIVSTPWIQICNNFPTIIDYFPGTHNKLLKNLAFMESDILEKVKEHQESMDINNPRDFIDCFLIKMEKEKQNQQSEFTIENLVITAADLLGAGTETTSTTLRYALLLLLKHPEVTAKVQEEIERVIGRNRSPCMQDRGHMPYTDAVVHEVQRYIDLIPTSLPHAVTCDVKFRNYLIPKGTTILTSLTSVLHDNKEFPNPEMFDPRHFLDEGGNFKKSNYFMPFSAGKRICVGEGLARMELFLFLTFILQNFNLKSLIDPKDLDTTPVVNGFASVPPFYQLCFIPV
Cytochrome P450 2D6 (Homo sapiens), sequence (P10635 whole entry, looked up): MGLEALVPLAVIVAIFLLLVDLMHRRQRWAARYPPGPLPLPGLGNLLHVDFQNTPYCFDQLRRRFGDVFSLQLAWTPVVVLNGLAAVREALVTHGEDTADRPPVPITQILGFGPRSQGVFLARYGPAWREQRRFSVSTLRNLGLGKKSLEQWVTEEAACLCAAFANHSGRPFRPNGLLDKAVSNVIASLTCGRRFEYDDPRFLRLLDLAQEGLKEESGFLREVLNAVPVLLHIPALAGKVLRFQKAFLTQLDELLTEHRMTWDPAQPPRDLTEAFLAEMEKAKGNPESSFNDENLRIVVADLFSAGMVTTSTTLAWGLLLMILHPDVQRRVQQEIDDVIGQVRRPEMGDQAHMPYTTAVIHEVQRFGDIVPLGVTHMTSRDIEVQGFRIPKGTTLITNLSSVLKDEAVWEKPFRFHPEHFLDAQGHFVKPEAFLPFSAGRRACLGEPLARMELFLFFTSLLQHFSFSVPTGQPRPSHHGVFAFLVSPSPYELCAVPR
Muscarinic acetylcholine receptor M1 (Rattus norvegicus), sequence (P08482 whole entry, looked up): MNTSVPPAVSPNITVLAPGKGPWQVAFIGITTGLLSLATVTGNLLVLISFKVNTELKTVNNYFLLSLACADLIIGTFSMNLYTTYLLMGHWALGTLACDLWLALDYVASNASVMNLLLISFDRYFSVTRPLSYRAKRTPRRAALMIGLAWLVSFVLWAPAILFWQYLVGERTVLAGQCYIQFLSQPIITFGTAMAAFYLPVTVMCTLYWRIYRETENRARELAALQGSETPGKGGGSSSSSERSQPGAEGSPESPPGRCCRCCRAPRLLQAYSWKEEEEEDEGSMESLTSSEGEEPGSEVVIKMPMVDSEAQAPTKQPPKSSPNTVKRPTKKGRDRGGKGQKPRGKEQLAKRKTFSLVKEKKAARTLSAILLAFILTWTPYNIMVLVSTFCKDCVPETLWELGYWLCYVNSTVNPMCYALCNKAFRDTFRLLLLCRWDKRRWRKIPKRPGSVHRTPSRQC

Turning to `CCN1CCC[C@@H](OC(=O)C(c2ccccc2)c2ccccc2)C1`, the Potency in assay [1] is 1.58 µM (active).

`O=C(OCC1CO1)C1CCCCC1C(=O)OCC1CO1` (stereo unspecified): the Potency result in [2] was “inactive”.

In the case of `CCC1=C(C[C@H]2NCCc3ccccc32)C[C@@H]2c3cc(OC)c(OC)cc3CCN2C1`, the Potency in assay [1] was 2.51 µM (active).

Consider `Oc1ccc2c(c1)OCO2`, for which the Potency entry in assay [2] was “inactive”.

On to `COc1cc(C(=O)OC2CC[C@]3(C)C4CCC5[C@]6(O)CC(O)[C@]7(O)C(CN8CC(C)CCC8[C@]7(C)O)[C@]6(O)C[C@@]53O[C@]24O)cc(OC)c1OC` (stereo partly specified), for which the Potency entry in assay [2] is “inactive”.

Consider `OCC(O)Cc1ccc2c(c1)OCO2` (stereo unspecified), for which the Potency entry in assay [2] and in assay [3] was “inactive” each time. Further, the result in assay [4] was inactive.

Take `COC(=O)[C@H]1[C@H](c2ccccc2)C(=O)[C@@]2(O)c3ccccc3O[C@@]12c1ccccc1`: the activity change, positive = activation in assay [2] was -48.2% [at 11.4 µM].

Consider `c1ccc2c(c1)-c1ccccc1C2N1CC2CCC(CC2)C1`, for which the Potency in assay [1] is 3.98 µM (active).

Turning to `C[C@]12CC[C@@H]3C(=CCc4cc(O)ccc43)[C@@H]1CCC2=O`, the Potency result in assay [2] was “inactive”.

As to `O[C@@H]1[C@@H]2c3cc4c(cc3CN3CCC(=C[C@@H]1O)[C@H]23)OCO4`, the Potency in assay [1] was 3.98 µM (active).

Take `COC(=O)[C@H]1[C@@H](c2ccccc2)[C@@]2(c3ccccc3)Oc3ccccc3[C@@]1(O)[C@@H]2O`: the activity change, positive = activation in [2] is -40.9% [at 11.4 µM]. Besides, in assay [1], the activity change, negative = inhibition was 40.2% [at 11.4 µM].

Take `CC(=O)[C@@H]1CC[C@@H]2[C@@H]3CCC4=CC(=O)CC[C@@]4(C)[C@H]3CC[C@]21C`: the Potency in assay [2] was 3.98 µM (active); in [5], 7.94 µM (active).

As to `CC(C)=CCC1=C(O)c2ccccc2C(=O)C1=O`, in assay [2], the Potency entry was “inactive”.

`COC(=O)CCC(C)C1CCC2C3C(O)C[C@@H]4CC(O)CC[C@@]4(C)C3CC(O)[C@]12C` (stereo partly specified): in assay [2], the Potency result was “inactive”.

`CC(C)CCC[C@@H](C)[C@@H]1CC[C@@H]2[C@H]3CC[C@H]4C[C@@H](N)CC[C@@]4(C)[C@@H]3CC[C@]21C`: the activity change, negative = inhibition in [1] is 11% [at 11.4 µM]. The activity, negative = inhibition in [5] is 61.6% [at 11.4 µM].

`CN1[C@H](CC(=O)c2ccccc2)CCC[C@H]1C[C@@H](O)c1ccccc1`: the Potency in [1] is 0.01 µM (active).

As to `COc1cc2ccc(=O)oc2c2ccoc12`, the Potency entry in assay [2] and in assay [3] was “inactive” throughout. In addition, in [4], the result was inactive.

`Cc1ncc(CN2CC=C(c3ccccc3)CC2)c(N)n1`: the Potency result in [2] is “inactive”.

Take `O=C1OC(=O)[C@@H]2[C@@H]1[C@@H]1CC[C@H]2O1`: the Potency result in assay [1] is “inactive”. For the same molecule, the call in assay [6] and in [7] was inactive.

For `O[C@@H](c1cc(-c2ccccc2)nc2c1ccc1ccccc12)[C@@H]1CCCCN1`, in assay [1], the Potency was 3.16 µM (active).

As for `CC1(C)C2(Cl)C(Cl)C(Cl)C(Cl)(C(Cl)Cl)C1(Cl)C2Cl` (stereo unspecified), the Potency result in assay [2] is “inactive”.

For the molecule `CC(C)(C)c1ccc(OC(=O)Nc2ccc(O)c(C(=O)O)c2)cc1`, the activity change, negative = inhibition in assay [1] was 22.6% [at 11.4 µM].

As to `O[Si@](CCCN1CCCCC1)(c1ccc(F)cc1)C1CCCCC1`, the Potency result in assay [2] was “inactive”. Also, the Potency in assay [1] was 0.501 µM (active). For the same molecule, the outcome in assay [6] and in [7] was inactive.

Turning to `Cc1ccc(N)cc1[N+](=O)[O-]`, the Potency result in assay [2] was “inactive”.

With `Fc1cccc(/C=N\N=C/c2cccc(F)c2)c1`, the result in [6] was inactive.

Consider `CN1[C@@H](CC(=O)c2ccccc2)CCC[C@@H]1C[C@@H](O)c1ccccc1`, for which the Potency in assay [8] is 12.6 µM [stimulated with 10 pM TNF alpha] (active); in [9], 5.62 µM (active). Moreover, the outcome in assay [6] and in [7] was inactive.

As to `C[C@@](N)(Cc1ccc(O)cc1)C(=O)O`, in [6], the call was inactive.

On to `N=C1Sc2ccccc2C2=NCCCN12`, for which the molecule was called inactive in assay [6].

With `COc1ccc2c(c1)CCC1C2CC[C@]2(C)[C@H](NCCCCCCN3C(=O)C=CC3=O)CC[C@@H]12` (stereo partly specified), the Potency in [10] was 2 µM (active). Further, the molecule was classed as inactive in assay [6] and in assay [7].

For the molecule `C[C@@]12CC[C@H]3[C@H](CC=C4C[C@@H](O)CC[C@@]43C)[C@@H]1CC[C@@H]2N(CCO)CCO`, in assay [5], the activity, negative = inhibition was 79.2% [at 11.4 µM].

Take `C[C@H](CCC(=O)O)[C@H]1CC[C@]2(C)[C@@H]3C(=O)C[C@H]4C(C)(C)[C@@H](O)CC[C@]4(C)[C@H]3C(=O)C[C@@]12C`: the activity, negative = inhibition in [5] was 60.6% [at 11.4 µM].

Take `Cc1cccc(/C=C\c2ccccc2)n1`: the molecule was called inactive in assay [6].

In the case of `C[C@@H]1COc2c(N3CCN(C)CC3)c(F)cc3c(=O)c(C(=O)O)cn1c23`, the result in [6] was inactive.

Regarding `N[C@]1(C(=O)O)CCc2cc(C(=O)O)ccc21`, in assay [6], the result was inactive.

On to `O=S(=O)(NCCNC/C=C\c1ccc(Br)cc1)c1cccc2cnccc12`, for which, in [6], the result was inactive.

With `CNC(=O)[C@@H]1O[C@@H](n2cnc3c(NCc4cccc(I)c4)ncnc32)[C@H](O)[C@@H]1O`, the result in [6] was inactive.

For `CC1=C(O)C(=O)C=C2C1=CC=C1[C@]2(C)CC[C@@]2(C)C3C[C@](C)(C(=O)O)CC[C@@]3(C)CC[C@@]12C` (stereo partly specified), the Potency result in assay [3] is “inactive”. Further, the molecule was called inactive in [4].

`C[C@]12CC3CC(N)(C1)C[C@@](C)(C3)C2`: the molecule was classed as inactive in assay [6].
